KCNK3 inh: human KCNK3 channel inhibitors, primary screen, CHO cells, FluxOR thallium flux, B-score; FluxOR fluorescence; hits give low values; actives 0.84% (n = 340,000); AID 602410, 2012; B-score at 10 µM;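 active = B-score under library mean minus 4 SD, starting fluorescence ratio at most library mean plus 5 SD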;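 note: more negative B-score means stronger inhibition of thallium flux through KCNK3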
Kir21 inh: inhibitors of mouse Kir2.1 inward-rectifier potassium channel | Inward rectifier potassium channel 2 (Mus musculus), P35561 | B-score at 10 µM | actives 0.85% (n = 310,000) | HEK293-Kir2.1, FluxOR thallium flux fluorescence; hits give low values;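 active = fluorescence ratio B-score at or below minus 3 SD of library scores, with starting-brightness B-score within 2 SD, cut at about -4.2 in these data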;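 note: channel flux triggered by added potassium and thallium sulfate stimulus; B-score of peak minus minimum fluorescence over baseline after thallium stimulus; more negative B-score means stronger Kir2.1 block with less thallium influx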
Target sequence (P35561 whole entry, looked up): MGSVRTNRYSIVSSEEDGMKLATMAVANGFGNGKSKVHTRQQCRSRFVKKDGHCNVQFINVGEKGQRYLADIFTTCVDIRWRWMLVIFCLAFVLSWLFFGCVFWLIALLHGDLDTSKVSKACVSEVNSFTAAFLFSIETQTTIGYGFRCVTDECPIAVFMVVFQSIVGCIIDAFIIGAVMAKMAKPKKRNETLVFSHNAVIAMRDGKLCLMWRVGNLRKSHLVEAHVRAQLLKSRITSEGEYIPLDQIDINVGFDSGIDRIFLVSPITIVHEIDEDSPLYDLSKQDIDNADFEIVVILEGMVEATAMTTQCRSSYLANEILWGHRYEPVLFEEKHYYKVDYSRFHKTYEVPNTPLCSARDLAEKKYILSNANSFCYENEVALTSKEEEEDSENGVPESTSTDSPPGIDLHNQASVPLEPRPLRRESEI
TMEM16A inh: TMEM16A chloride channel inhibitors, primary screen, cell-based, HTS; Anoctamin-1 (Mus musculus), Q8BHY3; HEK293 TMEM16A/YFP iodide influx fluorescence, ionomycin; normalized B-score (activity score, 25-100; higher = stronger inhibition) at 10 µM; actives 1.2% (n = 310,000);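 active = ratio plate-corrected score three or more library SD toward inhibition, starting fluorescence score within five deviations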;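 note: score derived from kinetic fluorescence span divided by baseline fluorescence per well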
TMEM16A act: TMEM16A chloride channel activators or potentiators, primary screen, cell-based, HTS. Anoctamin-1 (Mus musculus), Q8BHY3. HEK293 TMEM16A/YFP-H148Q/I152L, iodide quench fluorescence; hits give low values. AID 623877, 2012. B-score at 10 µM. actives 0.3% (n = 340,000);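 active = fluorescence-ratio B-score plate-corrected deviation score at least 3 library SD below zero, with starting fluorescence score within 5 deviations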;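 note: channel opened by trigger with iodide after compound preincubation; score built on the fluorescence ratio of max minus min over baseline; more negative score means more quench and so TMEM16A activation or potentiation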
KCNK9 block: KCNK9 potassium channel inhibitors, primary screen, HEK293 cells, thallium flux. AID 488922, 2010. FluxOR thallium flux fluorescence; hits give low values. actives 1.2% (n = 310,000). B-score at 10 µM. Potassium channel subfamily K member 9 (Homo sapiens), Q9NPC2;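 active = ratio B-score over 3 SD below the library mean, with starting fluorescence within 5 SD of its mean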;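 note: negative B-score means less thallium flux so channel inhibition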
KCNK3 inh conf: retest of human KCNK3 channel inhibitors, confirmation, CHO cells, FluxOR thallium flux, triplicate | ratio percent of control, % at 10 µM | FluxOR fluorescence; 0% buffer, 100% carvedilol maximal block | actives 99% (n = 2,400) | shares compounds with KCNK3 inh | AID 651638, 2012;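 active = ratio percent of control, averaged over triplicates, above buffer control mean plus 5 SD, cut at about 64% in these data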;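 note: ratio is the fluorescence rise from min to max over baseline after thallium stimulus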
KCNK3 uninduced: thallium flux inhibition in non-induced cells, primary screen, counter-screen for KCNK3 inhibitor project, cell-based, non-induced KCNK3 line, FluxOR thallium, triplicate. shares compounds with KCNK3 inh. thallium flux ratio (lower = more inhibition) at 10 µM. actives 40% (n = 2,400). non-induced KCNK3 parental cells; hits give low values;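 active = thallium flux ratio, averaged over three wells, more than 5 SD below the buffer control mean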;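 note: host cells are CHO cells without KCNK3 induction; ratio is peak minus trough fluorescence over baseline then normalized to buffer controls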
The depositor's hits bear a star. Rows were chosen to be rich in hits. Some 3.5% of all compounds tested hit in one or more screens of this group.

Screening COc1ccc(-c2ccc(SCC(=O)c3cccs3)nn2)cc1OC returned KCNK3 inh inactive, Kir21 inh 1.5, TMEM16A inh inactive, TMEM16A act inactive and KCNK9 block inactive.
Cn1c2ccccc2c(=O)c2ccc(C#CC3(O)CCCCC3)cc21 was read as KCNK3 inh inactive, Kir21 inh -0.01, TMEM16A inh inactive, TMEM16A act inactive and KCNK9 block inactive.
For N#CCc1nn(Cc2ccc(F)cc2)c(=O)c2ccccc12 the results were KCNK3 inh -9*, Kir21 inh 1.2, TMEM16A inh inactive, TMEM16A act inactive, KCNK9 block inactive, KCNK3 inh conf 94* and KCNK3 uninduced inactive.
`Cn1cccc1-c1nc2ccc(NC(=O)c3ccccc3)cc2[nH]1` gave KCNK3 inh -11*, Kir21 inh -1.3, TMEM16A inh inactive, TMEM16A act inactive, KCNK9 block inactive, KCNK3 inh conf 103* and KCNK3 uninduced inactive.
COc1ccccc1NC(=O)c1ccccc1Oc1ccccc1 was read as KCNK3 inh -8.8*, Kir21 inh 0.03, TMEM16A inh inactive, TMEM16A act inactive, KCNK9 block inactive, KCNK3 inh conf 122* and KCNK3 uninduced 0.12*.
O=C(Cc1ccccc1F)Nc1ccccc1N1CCCC1 was read as KCNK3 inh -9.1*, Kir21 inh -4.1, TMEM16A inh inactive, TMEM16A act inactive, KCNK9 block inactive, KCNK3 inh conf 89* and KCNK3 uninduced inactive.
For CCCCc1nc(NCCNC(=O)c2ccccc2)c(C#N)c2c1CSC(C)(C)C2 the results were KCNK3 inh -10*, Kir21 inh -0.06, TMEM16A inh inactive, TMEM16A act inactive, KCNK9 block inactive, KCNK3 inh conf 136* and KCNK3 uninduced 0.11*.
COc1ccc(S(=O)(=O)NCCSCc2ccccc2C)cc1Br was read as KCNK3 inh -8.9*, Kir21 inh -1.3, TMEM16A inh inactive, TMEM16A act inactive, KCNK9 block inactive, KCNK3 inh conf 126* and KCNK3 uninduced 0.13*.
CN(C)CCSc1nc(-c2ccccc2)nc2c1CCC2 was read as KCNK3 inh inactive, Kir21 inh -1.4, TMEM16A inh inactive, TMEM16A act inactive and KCNK9 block inactive.
For COCCN(C(=O)c1snc(C(N)=O)c1N)C(C(=O)NC1CCCCC1)c1ccc(F)cc1 (stereo not drawn) the results were KCNK3 inh inactive, Kir21 inh 0.97, TMEM16A inh inactive, TMEM16A act inactive and KCNK9 block inactive.
Screening Cc1cc(OCC(=O)N2CCc3ccccc3C2)c(C)cc1Br returned KCNK3 inh -8.8*, Kir21 inh -0.76, TMEM16A inh inactive, TMEM16A act inactive, KCNK9 block inactive, KCNK3 inh conf 130* and KCNK3 uninduced 0.14*.
NN1C(=O)NC(c2ccccc2)(c2ccccc2)C1=O was read as KCNK3 inh inactive, Kir21 inh -0.8, TMEM16A inh inactive, TMEM16A act inactive and KCNK9 block inactive.
O=C(c1cc(COc2ccc(F)c(F)c2)on1)N1CCN(C2CCCCC2)C(=O)C1 was read as KCNK3 inh inactive, Kir21 inh 0.05, TMEM16A inh inactive, TMEM16A act inactive and KCNK9 block inactive.
`Fc1ccc(CNC(=S)NC2CCCC2)cc1` gave KCNK3 inh inactive, Kir21 inh -0.03, TMEM16A inh inactive, TMEM16A act inactive and KCNK9 block inactive.
COc1ccccc1CNCc1cc(OC)c(OC)c(OC)c1 was read as KCNK3 inh inactive, Kir21 inh -0.17, TMEM16A inh inactive, TMEM16A act inactive and KCNK9 block inactive.
NC(=O)CC(NSc1ccccc1[N+](=O)[O-])C(=O)O (stereo not drawn) was read as KCNK3 inh inactive, Kir21 inh 0.45, TMEM16A inh inactive, TMEM16A act inactive and KCNK9 block inactive.
For CC(Oc1ccc(S(=O)(=O)N2CCCC2)cc1[N+](=O)[O-])C(=O)NC1(C#N)CCCCC1 (stereo not drawn) the results were KCNK3 inh inactive and TMEM16A act inactive.
O=C(Oc1ccc(Cl)c2cccnc12)N1CCCCC1 was read as KCNK3 inh inactive, Kir21 inh 1.7, TMEM16A inh inactive, TMEM16A act inactive and KCNK9 block inactive.
C=CCN1C(=O)c2cccc3c(N4CCCCC4)ccc(c23)C1=O was read as KCNK3 inh inactive, Kir21 inh -1.2, TMEM16A inh inactive, TMEM16A act inactive and KCNK9 block inactive.
`O=C1NC(=Nc2ccccc2)S/C1=C/c1cccnc1` gave KCNK3 inh -11*, Kir21 inh 0.63, TMEM16A inh inactive, TMEM16A act inactive, KCNK9 block inactive, KCNK3 inh conf 90* and KCNK3 uninduced inactive.
Screening CC[C@H](C)/C=C(C)/C=C/C1=CC2=CC(=O)[C@]3(C)OC(=O)[C@@H](C(C)=O)[C@@H]3C2=CO1 returned KCNK3 inh -9*, Kir21 inh -1.7, TMEM16A inh inactive, TMEM16A act inactive, KCNK9 block inactive, KCNK3 inh conf 122* and KCNK3 uninduced 0.078*.
Cc1ccc(OCCOC(=O)c2c(-c3ccccc3)noc2C)cc1 was read as KCNK3 inh -8.8*, Kir21 inh -0.25, TMEM16A inh inactive, TMEM16A act inactive, KCNK9 block -6.7*, KCNK3 inh conf 101* and KCNK3 uninduced inactive.
`Cc1cccc(OCC(=O)Nc2ccccc2N2CCCC2)c1C` gave KCNK3 inh -9.8*, Kir21 inh 0.56, TMEM16A inh inactive, TMEM16A act inactive, KCNK9 block inactive, KCNK3 inh conf 118* and KCNK3 uninduced 0.14*.
COc1ccccc1NC(=O)c1ccc(-c2ccccc2F)o1 was read as KCNK3 inh inactive, Kir21 inh -0.32, TMEM16A inh inactive, TMEM16A act inactive and KCNK9 block inactive.
Screening C(=C/c1nccc2c1[nH]c1ccccc12)/c1ccc2c(c1)OCO2 returned KCNK3 inh -11*, Kir21 inh -0.55, TMEM16A act inactive, KCNK9 block inactive, KCNK3 inh conf 99* and KCNK3 uninduced inactive.
`COC(=O)[C@H](CC(C)C)NC(=O)NC1CCCc2ccccc21` (stereo partly drawn) gave KCNK3 inh inactive, Kir21 inh -0.56, TMEM16A inh inactive, TMEM16A act inactive and KCNK9 block inactive.

From PubChem BioAssay
